Experimental data from PubChem BioAssay AID488969 (Vanderbilt High Throughput Screening Facility, 2010).
In all, about 110,000 compounds were measured (“z-score”: median about -0.1, highest 2% from about 2 on). The full list was thinned out, with the highest values kept by preference. Activity calls are given as the source filed them.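 How the source made its calls: active means z-score in the third read window above 3 or below -3; inactive means the rest.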

Target: Metabotropic glutamate receptor 8 (Rattus norvegicus) (UniProt P70579)
Sequence (P70579 whole entry, looked up): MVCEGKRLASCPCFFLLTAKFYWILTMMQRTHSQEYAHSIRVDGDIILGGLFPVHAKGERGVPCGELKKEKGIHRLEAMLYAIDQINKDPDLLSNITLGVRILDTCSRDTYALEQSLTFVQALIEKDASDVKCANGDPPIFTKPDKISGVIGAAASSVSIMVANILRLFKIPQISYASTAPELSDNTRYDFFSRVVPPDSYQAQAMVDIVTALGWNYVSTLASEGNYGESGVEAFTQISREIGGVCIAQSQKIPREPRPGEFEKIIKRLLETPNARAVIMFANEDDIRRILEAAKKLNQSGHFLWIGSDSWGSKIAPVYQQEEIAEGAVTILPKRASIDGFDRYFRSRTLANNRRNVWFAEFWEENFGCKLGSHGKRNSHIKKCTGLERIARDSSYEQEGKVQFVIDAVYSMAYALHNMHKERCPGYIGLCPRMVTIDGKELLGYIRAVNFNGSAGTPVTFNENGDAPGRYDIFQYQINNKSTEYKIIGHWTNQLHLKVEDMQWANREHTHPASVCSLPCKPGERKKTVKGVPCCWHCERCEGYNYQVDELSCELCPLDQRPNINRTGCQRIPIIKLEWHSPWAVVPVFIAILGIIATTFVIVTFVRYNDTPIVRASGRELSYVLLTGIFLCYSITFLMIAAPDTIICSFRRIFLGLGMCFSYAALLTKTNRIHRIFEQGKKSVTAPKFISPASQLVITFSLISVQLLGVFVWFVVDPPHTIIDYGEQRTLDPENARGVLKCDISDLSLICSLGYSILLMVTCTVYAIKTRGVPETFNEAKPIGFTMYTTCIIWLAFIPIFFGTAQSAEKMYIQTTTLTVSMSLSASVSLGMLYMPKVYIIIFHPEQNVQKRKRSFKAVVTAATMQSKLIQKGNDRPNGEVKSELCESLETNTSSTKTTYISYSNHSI
Assay: rat mGluR8 modulators via GIRK flux, primary screen, cell-based, thallium flux, HTS (AID 488969)
Conditions: HEK293 rat mGluR8, GIRK (G protein-gated inwardly rectifying potassium channel) thallium flux, FluoZin2; at 10 µM; stronger effect = higher value; submaximal glutamate (EC20) added with thallium

Structure (SMILES) | z-score
CCc1ccc(-c2nc(NC(=S)NC(=O)c3cccs3)sc2C)cc1 | 0.595
COc1cccc(OCC(=O)N(Cc2nc(-c3ccc(Cl)cc3)no2)C(C)C)c1 | 0.0492
O=C(NC(=S)Nc1ccc(N2CCCCC2)c(Cl)c1)c1ccc2c(c1)OCCO2 | 0.126
O=C(NCCN1CCN(Cc2ccccc2)CC1)c1cc2c(=O)[nH]c3ccccc3c2s1 | 2.15
CC(=O)Nc1ccc(N(C(=O)Cc2c[nH]c3ccccc23)C(C(=O)NC2CCCCC2)c2ccco2)cc1 (stereo not given) | 1.17
C/C(=N\NC(=O)c1nonc1N)c1cccs1 | 0.127
CN1C2C=C3C(C#N)=C(N)C(C#N)(C#N)[C@@H](c4cccs4)C3C1CC2 (stereo not given in full) | 2.54
Cc1cc(C)c(NC(=O)c2ccc(S(=O)(=O)N(C)C)cc2)c(C)n1 | -1.73
CCOC(=O)c1nn(-c2ccc(OCC)cc2)c(C)c1C(C)=O | 0.0801
CCN1CCN(C(=O)c2cc3sccc3n2CC(=O)c2ccccc2)CC1 | -0.119
C=CCNC(=S)NNC(=O)c1ccc(OCCC)cc1 | 0.095
CN(CCC#N)C(=O)COC(=O)c1ccc(Cl)c(S(N)(=O)=O)c1 | 0.0421
CC1CCN(c2cc(N)c(Cl)cc2[N+](=O)[O-])CC1 | -0.475
Cc1ccnc(SCC(=O)Nc2c(C)n(C)n(-c3ccccc3)c2=O)n1 | -0.181
O=C(Nc1ccc(Cl)c(Cl)c1)Nc1nnc(CC2=CCCCC2)s1 | 0.0021
COC(=O)Cc1csc(Nc2ccccc2Cl)n1 | 0.0565
Cc1csc(NC(=S)Nc2cccc(Cl)c2)n1 | 14.7 (active)
C/C(=N\NC(=O)Nc1ccccc1)c1ccc2ccccc2c1 | -0.112
COc1cc(NC(=S)Nc2cccnc2)cc(OC)c1OC | -0.192
CCn1c(=O)c2ccccc2n2c(SCC(=O)N3CCc4ccccc4C3)nnc12 | 1.51
CCOC(=O)COc1cc(Br)c(/C=N/Nc2ccccc2)cc1OC | -0.0959
CCOC(=O)CSc1nnc2cc(C)c3ccccc3n12 | -1.09

Structure (SMILES) | z-score
Cc1ccc(/C=N/NC(=O)c2cc3c(ccc4ccccc43)o2)cc1[N+](=O)[O-] | -0.185
CC1CCN(S(=O)(=O)c2ccc(NC(=O)CN3CCCC(C)C3)cc2)CC1 (stereo not given) | 0.282
CC(C)N=c1scc(-c2cccs2)n1/N=C/c1ccc(O)c(O)c1O | 4.07 (active)
COc1ccc(CCn2c(=N)c(C(=O)NCc3ccco3)cc3c(=O)n4ccccc4nc32)cc1 | 0.369
COc1ccc(CCC(=O)NCc2cn3ccsc3n2)cc1 | 0.0209
O=C1/C(=C\c2ccccn2)SC(=S)N1Nc1ncc(C(F)(F)F)cc1Cl | 3.17 (active)
Cc1ccc(SCCC(=O)Nc2ccc(Br)c(C)c2)cc1 | -0.0218
CCOC(=O)c1c(CN2CCN(CCO)CC2)n(C)c2cc(Br)c(OC)cc12 | 0.864
O=C(CSc1ccccn1)N1CCN(c2ccccc2)CC1 | 0.0291
CCCCN(CCCC)c1nc2ccccc2nc1C(C#N)C(=O)NCCCOC (stereo not given) | 6.64 (active)
COc1ccc(N2C(=O)CC(Nc3ccc(C)cc3)C2=O)cc1 (stereo not given) | -0.557
CCC(=O)N1CCN(c2ccccc2NC(=O)COc2cccc(C)c2)CC1 | 13 (active)
CC(CNCC1CCCO1)COc1cccc2ccccc12 (stereo not given) | 0.285
COc1ccc(CNC(=O)C/C(C)=N/NC(=O)Cc2ccc(OC)c(OC)c2)cc1 | 0.123
O=C(CSc1ccccc1)Nc1ccc(N2CCOCC2)cc1 | 0.00596
COc1cccc(OC)c1NC(=O)CN1CCC(NC(=O)c2cccc(F)c2)CC1 | -0.0108
CC/C(=N\NC(=S)Nc1cc(C)ccc1C)c1ccc(OC(F)F)cc1 | 3.47 (active)
Cn1c(=O)c(C(=O)Nc2cccnc2)c(O)c2ccccc21 | 1.29
Cc1ccc(Cl)c2c1NC(=O)C2(O)CC(=O)c1ccc(F)cc1 (stereo not given) | -0.203
COC(=O)c1cc(OC)c(OC)cc1NC(=O)c1cc(-c2ccccc2)nc2ccccc12 | -0.917
CCOC(=O)c1oc2ccc(OC)cc2c1NC(=O)CN1CCN(C)CC1 | 0.148
S=C(Nc1ccc(Cl)cc1)N1CCOCC1 | 0.122

Structure (SMILES) | z-score
CCNC(=S)Nc1ccc(Oc2ccccc2)cc1 | 0.818
CCCCc1nnc(NC(=O)CCSc2ccccc2)s1 | 0.0449
N#CCSCC(=O)Nc1ccc(Cl)cc1 | 0.285
CCc1ccc(S(=O)(=O)N2CC(=O)Nc3ccccc32)cc1 | -0.195
COc1ccc(NC(=O)CN2CCCCC2)cc1 | 0.473
CS(=O)(=O)N(CC(=O)N1CCN(c2ccccc2)CC1)c1cc(C(F)(F)F)ccc1Cl | -0.525
CCOc1ccc(NC(=O)CSCC(=O)O)cc1 | -0.178
CCN(CC(=O)c1c(N)n(C)c(=O)n(C)c1=O)c1cccc2ccccc12 | 2.55
CC(C)(C)C(=O)/C=c1\[nH]c(=O)/c(=C\c2ccc(F)cc2)s1 | 5.06 (active)
COc1ccccc1OCCOc1ccc(C(=O)c2ccccc2)cc1 | 1.04
Cc1ccc(-c2nc3ccccc3o2)cc1NC(=S)NC(=O)c1cccs1 | 1.65
CCCc1cc(=O)n2[nH]c(C)cc2n1 | -0.851
Cc1ccc(Cn2c(SCC(=O)N3CC(=O)Nc4ccccc43)nc3ccccc3c2=O)cc1 | 1.31
O=C(CSc1ccc2nnc(-c3cccc(F)c3)n2n1)N1CCCc2ccccc21 | -0.911
C=CCOc1ccc(CNn2c(C)n[nH]c2=S)cc1OC | 0.17
O=C(NCc1cccs1)c1cccnc1C(=O)O | 5.74 (active)
COC(CNC(=O)Cn1ncc2ccsc2c1=O)OC | -0.112
CCCCNC(=S)Nc1ccc([N+](=O)[O-])cc1 | 2
CCCNC(=S)N1CCC(c2nc3cc(C)c(C)cc3[nH]2)CC1 | -0.228
CC(OC(=O)Cc1coc2cc3c(cc12)CCC3)C(=O)NCc1ccc2c(c1)OCO2 (stereo not given) | 0.706
Cc1ccc(-n2c(SCC(=O)N3CC(=O)Nc4ccccc43)nc3ccccc3c2=O)cc1C | -0.183
CC(=O)O/N=C(/c1nonc1N)N1CCN(c2ccc([N+](=O)[O-])cc2Cl)CC1 | -0.222

Structure (SMILES) | z-score
CCN1CCN(C(=O)c2ccc(Sc3ccccc3Cl)c([N+](=O)[O-])c2)CC1 | 0.195
O=C(NC(=S)N1CCOCC1)c1ccc([N+](=O)[O-])cc1 | 0.875
O=C(COc1ccccc1)Nc1ccc([N+](=O)[O-])cc1 | 0.423
CCCC(=O)NC(=S)Nc1ccc(N2CCOCC2)c(Cl)c1 | 0.242
CN(C)c1nc2ccccc2c(N)c1-c1ccccc1 | 3.06 (active)
Cn1nc(C(F)(F)F)c2cc(NC(=O)OCc3ccc(F)cc3)sc21 | 9.32 (active)
Cc1noc2c1C(c1ccc(N(C)C)cc1)C1=C(CC(C)(C)CC1=O)N2 (stereo not given) | -0.142
NC(=S)N/N=C/c1ccccc1 | 0.103
COCCCNCCCOc1ccc(Cl)cc1Br | 3.75 (active)
Cc1ccc([N+](=O)[O-])cc1NC(=O)c1ccc(C(C)(C)C)cc1 | -1.53
CCCCCCOC(=O)C(C#N)c1nc2ccccc2nc1N1CCN(CC)CC1 (stereo not given) | 0.709
COc1ccc(S(=O)(=O)N2CCN(C(=O)NCc3ccccc3)CC2)cc1 | -0.0685
O=C(CN1CCCCCCC1)N/N=C/c1ccc(F)c(F)c1 | -0.563
CC(C)OCCCn1c(=S)[nH]c2cc3c(cc2c1=O)OCO3 | 6.19 (active)
CCOC(=O)c1cnc2ccc(C)cc2c1Sc1ccc(F)cc1 | -0.262
COc1ccc(CNC(=O)CSCc2cnn(-c3ccccc3)c2-n2cccc2)cc1 | 0.0302
COc1cc(-c2nnc(CSc3nc4ccccc4s3)o2)cc(OC)c1OC | -3.36 (active)
O=C(C1CCN(S(=O)(=O)c2cccnc2)CC1)N1CCCCC1 | 0.487
COC(=O)Nc1cc(C)nc2ccccc12 | 0.301
CC(C)c1ccccc1NC(=O)COC(=O)/C=C/c1cccc([N+](=O)[O-])c1 | 5.9 (active)
CCCC(=O)Nc1cc(-c2nnc(OC)c3ccccc23)ccc1N1CCCCC1 | -0.148
CCN(CC)C(=O)NC(c1ccc(C)c(F)c1)C(Cl)(Cl)Cl (stereo not given) | -0.501

Structure (SMILES) | z-score
CCOC(=O)C(C)Sc1nnc(-c2c[nH]c3ccccc23)n1C (stereo not given) | 4.19 (active)
CCOC(=O)c1c(C)[nH]c(C(=O)COC(=O)CNC(=O)c2ccc(Cl)cc2)c1C | 5.97 (active)
C#CC(CO)N(CCN(Cc1ccccc1)C(C#C)CO)Cc1ccccc1 (stereo not given) | 2.19
Cc1ccc(Nc2nc(N)c([N+](=O)[O-])c(N3CCCC(C)C3)n2)cc1C (stereo not given) | 2.26
CCCCn1c(C(C)O)nc2ccccc21 (stereo not given) | -0.321
C=CCn1c(-c2cccc(OC)c2)n[nH]c1=S | -0.21
COc1ccc(CCNC(=O)CSc2nnc(CNC(=O)c3ccco3)o2)cc1OC | 0.382
CC12C(=O)N(c3cccc4cccnc34)C(=O)C1C1C=CC2C1 (stereo not given) | 0.818
Clc1ccc(-c2n[nH]c3c2CCC3)c(Cl)c1 | 0.0993
Cc1cccc(NC(=O)c2ccoc2C)n1 | 2.35
COc1ccc(N(CC(=O)NCc2cccc(OC)c2)S(=O)(=O)c2c(C)noc2C)cc1 | -0.199
CCOC(=O)c1c(NC(=S)Nc2cccc(C)c2)sc2c1CC(C)(C)SC2 | 0.0638
COC(=O)c1nnn(CC(=O)Nc2cccc(Cl)c2C)c1C(=O)OC | -0.193
Cn1c(O)c(C=NCC2CCNCC2)c(=O)n(C)c1=O | 0.695
COc1cc(C=O)c(Br)cc1OCc1ccc(C)cc1 | -0.101
O=C(COC(=O)c1ccccc1C(=O)c1ccccc1)NCCc1ccc(Cl)cc1Cl | -0.0656
CCOC(=O)C1C(=O)Nc2nc3ccccc3n2C1C(C)C (stereo not given) | -0.438
COc1cc(OC)c(C2C(C(=O)N3CCOCC3)=C(C)NC3=C2C(=O)CC(C)(C)C3)cc1OC (stereo not given) | -0.103
CCCc1nc2ccc(NC(=O)c3cccs3)cc2c(=O)n1Cc1ccc(Cl)cc1 | -0.155
CC1CC(C)(C)NC(=S)N1CC(=O)N(C)Cc1ccccc1 (stereo not given) | -0.189
CS(=O)(=O)c1ccc2nc(NC(=O)C3COc4ccccc4O3)sc2c1 (stereo not given) | 0.303
CCN(CC)CCN1C(=O)c2oc3ccccc3c(=O)c2C1c1ccc(C)cc1 (stereo not given) | 8.12 (active)
